Structures are written as SMILES. Active and inactive are the calls of the source.

The test system of assay [1] is Plasmodium falciparum Sir2 (PF13_0152, Sir2A). Put plainly: Plasmodium falciparum Sir2A binding compounds – biochemical, small-molecule microarray, 635 nm fluorescence, primary screen (AID 1098).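 Note: score merges spot fluorescence intensity with its signal-to-noise ratio.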 The conditions noted are these: fluorescence 635 nm, higher = more signal.
Assay [2] can be described thus: probe aDKK1 binding to arrayed compounds – biochemical, biotinylated probe, 635/667 nm fluorescence, primary screen (AID 1099).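 Note: score merges 667nm spot fluorescence with signal to noise across triplicate slides.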 The conditions noted are these: small-molecule microarray, higher = more signal.
Assay [3] can be described thus: probe aCHRDL2 binding to arrayed compounds – biochemical, biotinylated probe, 635/667 nm fluorescence, primary screen (AID 1100). Particulars: small-molecule microarray, higher = more signal.
Assay [4] can be described thus: change in splice reporter luminescence, either direction, cell-based, HEK293, spliceosome inhibition project, primary screen (AID 1101).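 Note: HEK293 cells carrying a splicing-competent luciferase reporter gene; test concentration not given here.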 Particulars: HEK293 splicing luciferase reporter, 24 h, higher = more signal, called active from +8 up or from −8 down.
For assay [5], the target named is Fibroblast growth factor 10 (Homo sapiens) (UniProt O15520). In words: compounds binding fibroblast growth factor 10 – biochemical, small-molecule microarray, 635 nm fluorescence, primary screen (AID 1102). Particulars: FGF10 binding, fluorescence 635 nm, higher = more signal.
Chain of Fibroblast growth factor 10 (Homo sapiens) (O15520 whole entry, looked up): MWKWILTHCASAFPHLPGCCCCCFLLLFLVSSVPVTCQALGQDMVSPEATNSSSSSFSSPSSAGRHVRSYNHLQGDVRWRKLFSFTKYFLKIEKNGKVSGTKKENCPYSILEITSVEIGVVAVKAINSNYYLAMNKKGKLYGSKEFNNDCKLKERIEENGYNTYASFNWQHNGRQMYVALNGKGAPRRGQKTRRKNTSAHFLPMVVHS
Assay [6] has as its system glycogen synthase kinase-3 (GSK3A per assay name; protocol says GSK3B). Put plainly: compounds binding glycogen synthase kinase-3 – biochemical, small-molecule microarray, 635 nm fluorescence, GSK3A, primary screen (AID 1103). Note: the record names both GSK3A and GSK3B. The conditions noted are these: fluorescence 635 nm, higher = more signal.
In assay [7] the target is Epidermal growth factor receptor (Homo sapiens) (UniProt P00533). Put plainly: compounds binding epidermal growth factor receptor – biochemical, small-molecule microarray, 635 nm fluorescence, primary screen (AID 1104).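 Note: score merges 667 nm emission intensity with spot signal to noise over triplicate slides.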 Particulars: EGFR binding, higher = more signal.
Chain of Epidermal growth factor receptor (Homo sapiens) (P00533 whole entry, looked up): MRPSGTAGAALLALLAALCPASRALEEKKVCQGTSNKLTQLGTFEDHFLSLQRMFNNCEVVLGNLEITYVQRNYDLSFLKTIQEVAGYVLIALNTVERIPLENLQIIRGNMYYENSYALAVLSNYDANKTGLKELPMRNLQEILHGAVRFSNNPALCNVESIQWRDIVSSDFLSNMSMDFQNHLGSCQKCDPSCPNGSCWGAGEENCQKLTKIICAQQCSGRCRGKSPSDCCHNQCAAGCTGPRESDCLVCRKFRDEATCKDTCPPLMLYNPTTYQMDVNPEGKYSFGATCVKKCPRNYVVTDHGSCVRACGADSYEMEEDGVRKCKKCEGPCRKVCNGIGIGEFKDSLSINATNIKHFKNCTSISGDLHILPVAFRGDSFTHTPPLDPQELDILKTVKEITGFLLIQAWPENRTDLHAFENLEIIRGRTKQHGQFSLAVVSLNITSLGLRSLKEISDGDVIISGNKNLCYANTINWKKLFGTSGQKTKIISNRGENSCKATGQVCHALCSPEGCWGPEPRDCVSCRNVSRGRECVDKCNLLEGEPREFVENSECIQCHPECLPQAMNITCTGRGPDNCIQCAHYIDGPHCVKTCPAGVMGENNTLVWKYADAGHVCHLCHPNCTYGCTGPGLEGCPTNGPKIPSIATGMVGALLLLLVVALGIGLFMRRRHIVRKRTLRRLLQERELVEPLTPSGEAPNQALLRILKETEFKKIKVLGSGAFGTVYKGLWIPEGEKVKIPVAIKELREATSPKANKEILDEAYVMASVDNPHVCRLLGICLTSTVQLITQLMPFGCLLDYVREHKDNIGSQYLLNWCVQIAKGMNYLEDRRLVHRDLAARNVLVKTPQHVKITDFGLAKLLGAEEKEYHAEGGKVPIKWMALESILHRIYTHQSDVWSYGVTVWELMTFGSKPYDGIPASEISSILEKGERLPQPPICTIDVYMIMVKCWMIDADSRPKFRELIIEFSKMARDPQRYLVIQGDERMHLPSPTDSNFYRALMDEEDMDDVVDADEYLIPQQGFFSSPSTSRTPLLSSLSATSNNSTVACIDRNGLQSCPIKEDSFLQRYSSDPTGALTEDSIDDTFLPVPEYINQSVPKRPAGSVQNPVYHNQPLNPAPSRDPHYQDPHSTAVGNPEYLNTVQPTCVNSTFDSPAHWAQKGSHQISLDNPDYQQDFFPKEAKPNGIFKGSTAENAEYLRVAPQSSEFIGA
Assay [8] deals with Follistatin-related protein 3 (Homo sapiens) (UniProt O95633). Put plainly: compounds binding follistatin-related protein 3 – biochemical, small-molecule microarray, 635 nm fluorescence, primary screen (AID 1105).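 Note: score merges emission near 667 nm and signal to noise per printed spot across three slides.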 Particulars: FSTL3 binding, higher = more signal.
Chain of Follistatin-related protein 3 (Homo sapiens) (O95633 whole entry, looked up): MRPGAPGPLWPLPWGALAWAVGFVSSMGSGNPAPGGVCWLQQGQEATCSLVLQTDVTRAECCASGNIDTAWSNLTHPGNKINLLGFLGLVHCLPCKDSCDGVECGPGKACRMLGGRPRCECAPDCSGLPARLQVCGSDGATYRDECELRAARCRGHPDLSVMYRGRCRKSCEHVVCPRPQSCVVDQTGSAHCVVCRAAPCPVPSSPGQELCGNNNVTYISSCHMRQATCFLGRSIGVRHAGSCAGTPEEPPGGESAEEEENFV
Assay [9] has as its target Dickkopf-related protein 1 (Homo sapiens) (UniProt O94907). In words: small molecules binding DKK1 protein – biochemical, small-molecule microarray, 635 nm fluorescence scan, primary screen (AID 1106).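 Note: score merges emission near 667 nm with signal to noise over three replicate slides.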 Particulars: higher = more signal.
Assay [10] deals with Inhibin beta A chain (activin A). In words: small molecules binding activin A – biochemical, small-molecule microarray, 635 nm fluorescence scan, primary screen (AID 1107).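 Note: mouse activin A protein probed at 4.33 µg/mL on printed slides; score merges bound-protein fluorescence near 667 nm with spot signal-to-noise.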 The conditions noted are these: INHBA, higher = more signal.
Assay [11] relates to Human papillomavirus type 1a protein E7 (residues 44-93). In words: small molecules binding HPV E7 44-93 – biochemical, small-molecule microarray, residues 44-93, 635 nm fluorescence, primary screen (AID 1108).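 Note: E7 fragment applied at 1 µg/mL in TBST for 1 h at 4 C; score combines spot fluorescence with its signal to noise ratio.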 Particulars: fluorescence 635 nm, higher = more signal.
Assay [12] can be described thus: hepatitis C replication reporter changes, two-sided – Huh7 cells, luciferase reporter, HCV replication inhibitor project, primary screen (AID 1109).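 Note: huh7 hepatoma cells harbouring a luciferase neomycin HCV replicon reporter; luciferase luminescence as measure of HCV replicon replication; test concentration not given here.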 The conditions noted are these: Huh7 HCV replicon luciferase reporter, 48 h; higher = more signal. In general terms: In a reporter assay the amount or activity of a reporter protein is the signal.
For assay [13], the target named is Left-right determination factor 2 (Homo sapiens) (UniProt O00292). Put plainly: small molecules binding LEFTY2 protein – biochemical, small-molecule microarray, 635 nm fluorescence scan, primary screen (AID 1110). The conditions noted are these: higher = more signal.
Chain of Left-right determination factor 2 (Homo sapiens) (O00292 whole entry, looked up): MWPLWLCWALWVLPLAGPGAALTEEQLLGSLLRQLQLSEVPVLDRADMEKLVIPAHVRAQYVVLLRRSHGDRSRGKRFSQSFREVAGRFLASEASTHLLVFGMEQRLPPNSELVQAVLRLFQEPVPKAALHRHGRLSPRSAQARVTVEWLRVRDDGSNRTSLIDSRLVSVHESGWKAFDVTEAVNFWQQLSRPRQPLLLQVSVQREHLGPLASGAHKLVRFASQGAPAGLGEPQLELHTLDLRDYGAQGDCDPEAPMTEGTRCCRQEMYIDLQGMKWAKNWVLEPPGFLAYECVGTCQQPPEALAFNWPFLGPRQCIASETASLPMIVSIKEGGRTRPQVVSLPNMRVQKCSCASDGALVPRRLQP
The target in assay [14] is Calmodulin-1 (Homo sapiens) (UniProt P0DP23). In words: small molecules binding calmodulin-1 with EGTA – biochemical, small-molecule microarray, Cy5-labelled CALM1, profiling panel (AID 1111).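 Note: labelled calmodulin applied in Tris saline Tween buffer holding calcium plus EGTA and DTT.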 Particulars: Cy5-CALM1 binding fluorescence, higher = more signal.
Assay [15] shares this target. Put plainly: small molecules binding Ca-loaded calmodulin-1 – biochemical, small-molecule microarray, Cy5-labelled CALM1, plus calcium, artefact control for SMM control-protein annotation, profiling panel (AID 1112).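 Note: score merges spot fluorescence with signal to noise from triplicate slides.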 The conditions noted are these: Cy5-CALM1 binding fluorescence, higher = more signal.
Assay [16] is described as follows: probe aWnt5a binding to arrayed compounds – biochemical, biotinylated probe, 635/667 nm fluorescence, primary screen (AID 1113).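 Note: score merges 667 nm fluorescence intensity with signal-to-noise per printed feature.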 Particulars: small-molecule microarray, higher = more signal.
Assay [17] in a line: probe aShh binding to arrayed compounds – biochemical, biotinylated probe, 635/667 nm fluorescence, primary screen (AID 1114).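 Note: probe is biotin-labelled aShh protein from a stem cell growth factor screen; measures binding of labelled protein to compounds printed on the slide; score merges feature fluorescence at 667 nm with signal-to-noise.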 The conditions noted are these: small-molecule microarray, higher = more signal.
Assay [18] in a line: probe aNog binding to arrayed compounds – biochemical, biotinylated probe, 635/667 nm fluorescence, primary screen (AID 1115).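 Note: probe is biotinylated aNog protein used at 0.15 µg/mL for 1 h at 4 C; z-score combines 667 nm fluorescence of each spot with its signal to noise.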 Particulars: small-molecule microarray, higher = more signal.
Assay [19] concerns the target Torsin-1A-interacting protein 1 (Homo sapiens) (UniProt Q5JTV8). In words: compound microarray binding of lysate hLAP1 – cell lysate, small-molecule microarray, COS7 lysate, 635/667 nm fluorescence, primary screen (AID 1116). The conditions noted are these: 635 nm fluorescence, higher = more signal.
For assay [20], the target named is Alpha-bungarotoxin (Bungarus multicinctus) (UniProt P60615). Put plainly: compounds binding labelled alpha-BTX control protein – biochemical, small-molecule microarray, Alexa647 label, 635/667 nm fluorescence, artefact control for SMM control protein annotation, profiling panel (AID 1117). The conditions noted are these: alpha-BTX-A647 binding fluorescence, higher = more signal.
Chain of Alpha-bungarotoxin (Bungarus multicinctus) (P60615 whole entry, looked up): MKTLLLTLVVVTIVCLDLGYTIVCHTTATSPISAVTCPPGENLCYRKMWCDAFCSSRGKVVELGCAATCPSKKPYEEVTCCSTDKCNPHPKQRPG

Chain of Dickkopf-related protein 1 (Homo sapiens) (O94907 whole entry, looked up): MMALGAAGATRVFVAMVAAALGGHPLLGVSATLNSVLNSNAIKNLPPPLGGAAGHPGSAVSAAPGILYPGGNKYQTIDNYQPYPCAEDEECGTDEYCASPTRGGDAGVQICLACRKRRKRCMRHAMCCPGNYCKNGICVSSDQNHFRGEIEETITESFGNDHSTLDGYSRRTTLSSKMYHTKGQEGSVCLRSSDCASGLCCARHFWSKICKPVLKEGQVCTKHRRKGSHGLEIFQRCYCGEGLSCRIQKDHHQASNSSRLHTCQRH
Chain of Torsin-1A-interacting protein 1 (Homo sapiens) (Q5JTV8 whole entry, looked up): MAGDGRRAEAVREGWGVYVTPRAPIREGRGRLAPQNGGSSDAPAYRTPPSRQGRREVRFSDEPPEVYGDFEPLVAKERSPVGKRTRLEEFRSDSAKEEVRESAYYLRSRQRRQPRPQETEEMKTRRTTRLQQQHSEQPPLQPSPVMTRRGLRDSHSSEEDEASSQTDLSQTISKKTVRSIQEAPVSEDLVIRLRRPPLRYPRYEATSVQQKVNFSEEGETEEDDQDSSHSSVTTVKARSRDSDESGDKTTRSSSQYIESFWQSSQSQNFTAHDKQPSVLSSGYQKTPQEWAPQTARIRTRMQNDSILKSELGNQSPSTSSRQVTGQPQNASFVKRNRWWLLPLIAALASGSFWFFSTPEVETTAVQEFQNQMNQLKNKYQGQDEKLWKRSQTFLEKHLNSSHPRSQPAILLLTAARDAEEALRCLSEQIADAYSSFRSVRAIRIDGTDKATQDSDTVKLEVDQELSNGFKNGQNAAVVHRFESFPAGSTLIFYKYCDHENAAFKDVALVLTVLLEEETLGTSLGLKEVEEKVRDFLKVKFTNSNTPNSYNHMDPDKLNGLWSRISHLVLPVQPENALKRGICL

As to `[N-]=[N+]=NCc1ccccc1[C@H]1OC(c2ccc(OCCCO)cc2)=N[C@@]1(Cc1ccccc1N=[N+]=[N-])C(=O)O`, the composite z-score was 1.07 in [1]; 1.08 in [2]; 0.904 in assay [3]; 0.716 in assay [5]; 1.03 in assay [6]; -0.0317 in [7]. For the same molecule, the composite z-score in assay [8] is 0.783; in [9], -0.107; in [10] it was 0.987; in [11] it was 1.41; in assay [13], -0.0361; in [14], 1.82. The composite z-score is 0.83 in assay [15]; -0.0161 in [16]; 0.385 in assay [17]; 0.19 in assay [18]; 0.765 in assay [19]; 1.98 in assay [20]. In addition, the values for the z-score in [4] and in assay [12] were 0.258 (inactive) and -0.304, respectively.

Take `COc1cc(Cc2cc3c(c(-c4ccccc4)n2)[Si](C(C)C)(C(C)C)OC3)cc(OC)c1OC`: the composite z-score is -0.201 in assay [1]; -0.113 in assay [2]; 0.105 in assay [3]; 0.607 in [5]; -0.0611 in assay [6]; 0.1 in assay [7]. Moreover, the composite z-score in assay [8] was 0.0088; in assay [9], 0.17; in [10] it was 1.23; in assay [11] it was -1.82; in assay [13], 0.363; in assay [14] it was -0.651. Besides, the composite z-score in assay [15] was -0.0062; in [16], -0.175; in assay [17], 0.915; in assay [18] it was -0.359; in [19], -0.181; in assay [20] it was 1.34. Besides, the z-score in assay [4] is -0.877 (inactive); in assay [12], 0.385.

As for `O=C(O)C1=CC[C@H]2C(=O)N(c3ccccc3)C(=O)[C@@H]12`, the composite z-score was determined as 0.767 in assay [1]; 0.45 in assay [2]; 0.682 in [3]; 0.855 in assay [5]; 1.04 in assay [6]; 0.325 in assay [7]. Also, the composite z-score in assay [8] worked out at 1.11; in assay [9], 0.0793; in assay [10], 1.23; in assay [11] it was 1.37; in assay [13], 0.412; in assay [14], 0.661. The composite z-score is -0.388 in [15]; 0.155 in assay [16]; 0.369 in assay [17]; 0.883 in [18]; 0.769 in assay [19]; 0.955 in [20]. The results for the z-score in assay [4] and in [12] were 0.727 (inactive) and 0.49, respectively.

Turning to `Cc1ccc(S(=O)(=O)N2[C@@H](c3ccccc3)C(C(=O)O)=CC[C@H]2c2ccc(F)cc2)cc1`, the composite z-score in assay [1] is -0.434; in assay [2], -0.224; in assay [3], 0.633; in [5], 0.876; in assay [6], 1.08; in assay [7], -0.882. The composite z-score is 0.489 in [8]; -0.757 in assay [9]; -1.32 in assay [10]; 1.46 in assay [11]; -1.25 in [13]; -0.599 in assay [14]. The composite z-score in assay [15] was -0.388; in assay [16] it was 0.108; in assay [17] it was -0.291; in assay [18] it was 0.325; in assay [19], 1.94; in assay [20], 1.18. Also, the z-score is -0.207 (inactive) in assay [4] and -0.547 in [12].

On to `Cc1cccc([C@H]2C[C@H]3C(Br)=C[C@@]2(CO)C(=O)[C@]32CO2)c1`, for which the composite z-score in assay [1] was 0.259; in assay [2], 0.0578; in assay [3], 0.382; in [5] it was 1.01; in assay [6], 0.0353; in [7], -0.0766. The composite z-score in assay [8] was 0.159; in assay [9], -0.166; in [10], 0.55; in [11] it was 0.863; in assay [13], -0.427; in [14], -0.496. Moreover, the composite z-score in assay [15] is -0.0921; in assay [16] it was -0.0566; in assay [17] it was -0.0348; in assay [18], 0.247; in [19] it was -0.374; in assay [20], -0.357. Besides, the z-score in assay [4] was -0.34 (inactive); in assay [12] it was -1.27.

For the molecule `COc1ccc(C#Cc2ccc3c(c2)[C@]2(C(=O)N3)[C@H](c3ccccc3OCCO)N3[C@H](c4ccccc4)[C@H](c4ccccc4)OC(=O)[C@H]3[C@@H]2C(=O)NC[C@H](O)c2ccccc2)cc1`, the composite z-score in [1] was 1.3; in assay [2] it was 0.183; in assay [3], -0.0392; in assay [5], 1.33; in assay [6], 1.31; in assay [7], 0.573. The composite z-score in [8] was 1.34; in assay [9], 1.2; in assay [10], -0.0784; in assay [11], 1.32; in [13], 1.02; in [14], 1.11. The composite z-score in assay [15] was -0.127; in assay [16] it was -0.0846; in [17] it was -0.16; in [18] it was -0.479; in [19], 1.01; in assay [20], 1.26. Moreover, the figures for the z-score in [4] and in [12] were -2.01 (inactive) and -2.93, respectively.

In the case of `CN(C)CCCC[C@@H]1NC(=O)[C@H]2C[C@@H](C(=O)NCCCCCCNC(=O)CS)[C@@H](c3cccc(OCCO)c3)N2C1=O`, the composite z-score in [1] was 0.872; in [2], 0.094; in [3], 0.366; in assay [5], 0.124; in assay [6], 0.846; in assay [7], -0.166. Moreover, the composite z-score is -0.606 in assay [8]; 0.156 in [9]; -0.364 in [10]; 0.521 in assay [11]; -0.17 in assay [13]; -0.0373 in assay [14]. Besides, the composite z-score in assay [15] is -0.323; in assay [16], -0.113; in [17], -0.0709; in [18], -0.429; in [19], 0.358; in assay [20] it was 0.539. Also, the z-score is 0.624 (inactive) in assay [4] and 0.0145 in assay [12].

The values above are taken from PubChem BioAssay.
